Test results as given in the supplement of paper PMC9334596.
“And” between values parts separate entries of the source, which are not always exact repeats. Identical values can stand only once. Whole data set: some 5,300 compounds, median “PER2::LUC luminescence relative to vehicle control” near 0.96, cut for the highest 2% near 1.3. Only a selection was taken, and the highest values are over-represented in it overall.

Test system: mPer2Luc MEF
Test: PER2::LUC luminescence relative to vehicle control (fold of vehicle); higher = higher PER2::LUC reporter signal
Conditions: 10 µM
Outline: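 The reported values are PER2::LUC luminescence as fold of vehicle control in mouse embryonic fibroblasts carrying the mPer2Luc reporter. Cells were seeded at ~3000 per well in 384-well plates in DMEM with 10% FBS at 37 °C and 5% CO2, and compounds were added at 10 μM 48 h later. ONE-Glo luminescence was read 24 h and 30 h after treatment.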

Structure (SMILES)	PER2::LUC luminescence (time after treatment 24 h)	PER2::LUC luminescence (time after treatment 30 h)
CC(C)(O)c1ccccc1Cc1ccccc1	0.709	1.18
O=C1/C(=C/c2ccc(O)c(O)c2)Oc2c1ccc(O[C@@H]1O[C@H](CO)[C@@H](O)[C@H](O)[C@H]1O)c2O	0.983	0.93
CCOc1ccc(C(Nc2ccccn2)c2ccc3ccc(C)nc3c2O)cc1C (centres undefined)	1.13	1.13
O=c1c(O)c(-c2ccc(O)cc2)oc2cc(O)cc(O)c12	1.01	0.989
OC[C@H]1O[C@@H](O[C@H]2[C@H](O)[C@@H](O)C(O)O[C@@H]2CO)[C@H](O)[C@@H](O)[C@H]1O (some centres undefined)	1.03	1.06
CC(C)c1cc2c(cc1S(=O)(=O)O)[C@@]1(C)CCC[C@@](C)(C(=O)O)[C@@H]1CC2	1.03	1
CO/S(=N\S(=O)(=O)c1ccc(Cl)cc1)c1ccc([N+](=O)[O-])cc1 (centres undefined)	0.994	1.22
Cn1c2ncnc-2c(O)n(C)c1=O	1.14	1.18
Cc1ccc2c(Nc3ccc(Cl)cc3)nccc2c1Nc1ncccc1-c1ncnc2nc[nH]c12	0.42	0.349
NCCCC[C@H](NC(=O)[C@@H]1CCCN1C(=O)[C@@H]1CSSC[C@H](N)C(=O)N[C@@H](Cc2ccccc2)C(=O)N[C@@H](Cc2ccccc2)C(=O)N[C@@H](CCC(N)=O)C(=O)N[C@@H](CC(N)=O)C(=O)N1)C(=O)NCC(N)=O	1.08	1.13
CC(=O)O[C@@H]1C[C@@]23C[C@@]24CC[C@H](O[C@@H]2OC[C@@H](O)[C@H](O)[C@H]2O)C(C)(C)[C@@H]4CC[C@H]3[C@]2(C)C[C@@H]3O[C@]4(C[C@@H](C)[C@@H]3[C@@]12C)O[C@H](O)[C@@]1(C)O[C@@H]41	0.888	0.982
c1cc(NC2CCNCC2)nc(-c2cnc3ccccn23)c1	0.506	0.487
COCc1c(C(C)C)nc(C(C)C)c(/C=C/[C@@H](O)C[C@@H](O)CC(=O)O)c1-c1ccc(F)cc1	0.305	0.274
Cc1cc(NC(=O)Nc2ccc3c(ccn3C)c2)sn1	1.59	1.52
C[C@@]1(F)[C@H](O)[C@@H](CO)O[C@H]1n1ccc(=O)[nH]c1=O	0.965	0.937
FC(F)(F)c1ccc(Nc2nc(-c3c(C(F)(F)F)nc4ccccn34)cs2)cc1	0.269	0.305
C=CC[C@@H]1[C@H](O)CC[C@@]2(C)[C@H]1CC[C@@H]1[C@@H]2CC[C@]2(C)[C@@H]([C@H](C)CCCC(C)C)CC[C@@H]12	0.994	0.987
COc1ccc2[nH]cc(CCNC(=O)C3CC3)c2c1	0.901	0.938
C=CC(C1=CC(=O)C(OC)=CC1=O)c1ccc(O)cc1 (centres undefined)	0.816	0.863
C[C@@H]1C[C@H]2[C@@H]3C[C@H](F)C4=CC(=O)C(Cl)=C[C@]4(C)[C@@]3(F)[C@@H](O)C[C@]2(C)[C@@]1(O)C(=O)CO	0.765	0.857
O=C(O)c1ccc(S(=O)(=O)N(Cl)Cl)cc1	0.921	1.67
O=c1oc2cc(O)ccc2c2oc3cc(O)ccc3c12	1.06	1.13
CCCCCCCCCCCCCC[C@@H](O)[C@@H](O)[C@@H](CO)NC(C)=O	1.07	1.04
COc1cccc(-c2cc(=O)c3ccc(OC)cc3o2)c1	0.879	0.955
CC1(C)O[C@@H]2C[C@H]3[C@@H]4CCC5=CC(=O)C=C[C@]5(C)[C@@]4(F)[C@@H](O)C[C@]3(C)[C@]2(C(=O)CO)O1	0.583	1.35
COc1cc(NC(=O)c2ccc(-c3ccc(Cl)cc3)o2)cc(OC)c1	0.947	1.04

Structure (SMILES)	PER2::LUC luminescence (time after treatment 24 h)	PER2::LUC luminescence (time after treatment 30 h)
O=C(O)/C=C/c1ccc(-c2ccc(O)c(C34CC5CC(CC(C5)C3)C4)c2)cc1	0.735	0.721
CCCCNc1cc(C(=O)O)cc(S(N)(=O)=O)c1Oc1ccccc1	1.21	1.86
CNCc1ccc(C)c(NC(=O)c2ccc(Nc3nc(-c4ccccc4)c4ccccc4n3)cc2)c1	0.439	0.475
N[C@H](C(=O)O)c1ccc(O)c(C(=O)O)c1	1.02	0.987
O=C[C@H](O)[C@@H](O)[C@H](O)CO (racemic)	0.94	1.06
O=C([O-])CN1CCN(CC(=O)[O-])CCN([C@H](CO)[C@H](O)CO)CCN(CC(=O)[O-])CC1.[Gd+3] (racemic)	1.03	1.04
CCc1c(C(=O)NNC(=O)[C@@H](O)c2cc(F)cc(F)c2)ccc(O)c1C	1.02	1.09
C/C1=C\CC(C)(C)/C=C/C(=O)/C(C)=C/CC1	1.08	1.06
C=CC(C1=CC(=O)C(OC)=CC1=O)c1ccc(OC)cc1 (centres undefined)	1.16	1.02
C[C@@H](Nc1cc(NS(=O)(=O)N2CCC2)nc(SCc2cccc(F)c2F)n1)[C@@H](O)CO	1.03	1
O=C[C@H](O)[C@H](O)CO	0.921	0.987
CCCCCCCC/C=C/CCCCCCCCOP(=O)([O-])OCC[N+](C)(C)C	1.02	0.935
C/C(O)=C(\C#N)C(=O)Nc1ccc(C(F)(F)F)cc1	1.32 and 1.08	1.56 and 1.07
CC[C@H](CC[C@@H](C)[C@H]1CC[C@H]2[C@@H]3CC=C4C[C@@H](OC(C)=O)CC[C@]4(C)[C@H]3CC[C@]12C)C(C)C	1.04	1.02
COc1cc2nccc(Oc3ccc(NC(=O)Nc4ccc(F)cc4F)c(F)c3)c2cc1OC	0.785	0.689
C[C@@H](O)[C@H](NC(=O)c1ccc(C#Cc2ccc(CN3CCOCC3)cc2)cc1)C(=O)NO	1.32	1.62
O=C(/C=C/c1ccc(O)c(O)c1)O[C@@H]1C[C@](O)(C(=O)O)C[C@@H](O)[C@H]1O	1.8	1.28
COc1ccc(C(C)=O)c(O)c1	0.967	0.936
Clc1ccc(Nc2nc3ccccc3c3nc(C4CCCCC4)[nH]c23)cc1Cl	0.84	0.867
CC1=C(/C=C/C(C)=C/C=C/C(C)=C/C=C/C=C(C)/C=C/C=C(C)/C=C/C2=C(C)CCCC2(C)C)C(C)(C)CCC1	1.07	0.941
CC(=O)Nc1ccc(O)cc1	0.846	0.81
CN1CCCN=C1/C=C/c1cccs1	1.2 and 1.03	0.92 and 1.16
CS(=O)(=O)c1ccc(C(=O)Nc2ccc(Cl)c(-c3ccccn3)c2)c(Cl)c1	1.17	1.14
O=C(O)c1cccc(CN2C(=O)/C(=C(\c3ccccc3)c3ccc(Cl)cc3)c3ccccc32)c1	1.09	1.03
OC[C@H]1O[C@@H](n2cnc3c(NC4CCCC4)ncnc32)[C@H](O)[C@@H]1O	0.965	0.991
CC(Oc1ccc(Oc2cnc3ccc(Cl)cc3n2)cc1)C(=O)O (centres undefined)	1.14	1.05

Structure (SMILES)	PER2::LUC luminescence (time after treatment 24 h)	PER2::LUC luminescence (time after treatment 30 h)
CC1=C(/C=C/C(C)=C\C=C\C(C)=C\C(=O)O)C(C)(C)CCC1	2.08	1.87
C[C@H](NC(=O)CNC(=O)[C@@H](NC(=O)[C@H](Cc1ccccc1)NC(=O)CNC(=O)CNC(=O)[C@@H](N)Cc1ccccc1)[C@@H](C)O)C(=O)N[C@@H](CCCN=C(N)N)C(=O)N[C@@H](CCCCN)C(=O)N[C@@H](CO)C(=O)N[C@@H](C)C(=O)N[C@@H](CCCN=C(N)N)C(=O)N[C@@H](CCCCN)C(N)=O	1.02	0.922
CC(C)CCC[C@@H](C)[C@H]1CC[C@H]2[C@@H]3C=CC4=CC(=O)CC[C@]4(C)[C@H]3CC[C@]12C	0.981	0.927
CCCNC(C)(C)COC(=O)c1ccccc1	0.894	0.968
CO[C@H]1[C@H](OC(=O)c2ccc(C)[nH]2)[C@H](O)[C@@H](Oc2ccc3c(O)c(NC(=O)c4c[nH]c(C(=O)Nc5c(O)c6ccc(O[C@H]7OC(C)(C)[C@@H](OC)[C@H](OC(=O)c8ccc(C)[nH]8)[C@@H]7O)c(C)c6oc5=O)c4C)c(=O)oc3c2C)OC1(C)C	1.1	1.13
Cc1cc(OCc2nc(-c3ccccc3Cl)cs2)ccc1CCC(=O)O	1.11	1.28
NCCc1c[nH]cn1	0.832 and 0.572	0.983 and 0.838
COc1ccc2oc(-c3ccccc3OC)cc(=O)c2c1	1.38	1.61
Oc1ccc(/C=C/c2cc(O)cc(O)c2)cc1	1.46	1.29
O=C(O)c1cc(=O)c2ccccc2o1	0.998 and 1.05	0.946 and 1.14
N#CCC(C1CCCC1)n1cc(-c2ncnc3[nH]ccc23)cn1 (centres undefined)	1.26	1.51
CNc1ncnc2c1ncn2[C@@H]1O[C@H](CO)[C@@H](O)[C@H]1O	0.974	1.04
O=C(O)c1cc(=O)c2ccccc2[nH]1	1.08	0.931
O=Nc1c(-c2c(O)[nH]c3ccccc23)[nH]c2ccccc12	1.72	2.02
OC[C@H]1O[C@@H](n2cnc3c(Nc4ccccc4)ncnc32)[C@H](O)[C@@H]1O	1.41	1.13
O=c1[nH]c(C2CCCN2)nc2c1oc1ccc(Cl)cc12 (centres undefined)	1.22	1.29
COC(=O)c1ccc2c(c1)nc(NC(=O)c1ccccc1)n2CCCc1ccccc1	1.09	0.933
COc1ccc(-c2cc(=O)c3c(OC)c(OC)c(OC)c(OC)c3o2)cc1	0.944	1.03
CCOC(=O)c1cn(-c2c(F)c(F)c(C#N)c(F)c2F)c2c(F)c(F)c(F)cc2c1=O	1.08	1.19
CC(Nc1ccc(-c2nn[nH]n2)cc1)C(=O)O (racemic)	0.971	0.96
COc1cccc(/C=N/N(C(=O)C(F)(F)F)c2ccc(C)cc2C)c1	0.818	0.768
O=c1c(O)c(-c2ccccc2)oc2ccccc12	1.08	1.05
O=C(O)CCC(=O)Nc1ccc(S(=O)(=O)Nc2nccs2)cc1	0.666	0.939
NC(=O)[C@@H]1CC[C@H](c2ccc(OCc3ccccc3F)cc2)N1	0.937	1.12
O=c1c(O)c(-c2ccccc2)oc2cc(O)cc(O)c12	1.24	1.34
